According to PubChem BioAssay (NCI):
Where “and” joins values, the source holds several entries; their conditions need not be identical. Equal values may be shown once. Compounds without any hit were thinned out: in the full panel of roughly 83,000, 20% have a hit.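 Cell lines were cultured in 96-well plates, exposed to a single compound concentration, and assessed for percent growth 48 hours later.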 Calls of active or inactive are those of the source. The calls were made as follows: active = growth percent below 10; inactive = the rest.

Tested on: HL-60(TB) leukemia
Test: NCI-60 one-dose screen, 48 h (100 = growth as untreated, 0 = no growth, -100 = all killed)
Conditions: 10 µM unless noted

SMILES	growth
O=C(CSc1nnc2n1S(=O)(=O)c1ccccc1N2c1ccccc1)Nc1nc2ccc(F)cc2s1	106% (inactive)
CCCCCCCCCCCCCCCCNC(=S)N/N=C/c1ccc(O)cc1O	49.9% (inactive)
COC(=O)[C@]12CCC(C)(C)C[C@H]1C1=CC[C@@H]3[C@@]4(C)C/C(=C/c5cccnc5)C(=O)C(C)(C)[C@@H]4CC[C@@]3(C)[C@]1(C)CC2	-13.5% [100 µM] (active)
CC(C)NCCCCCNc1cc(O)cc2cccnc12	-43.6% (active)
CC1(C)c2[nH]c3ccccc3c2C[C@]2(C)[C@H]3CC=C4[C@@H]5C[C@@](C)(C(N)=O)CC[C@]5(C)CC[C@@]4(C)[C@]3(C)CC[C@@H]12	55.8% (inactive)
CCCCCCC1(C)NCCO1 (stereo not given)	91.2% (inactive)
O=C(OCCBr)c1ccc(Cl)c([N+](=O)[O-])c1	81.7% (inactive)
CCCC(O)Cn1ncc(C(=O)OCC)c1NC(=O)NCc1ccccc1F (stereo not given)	81.6% (inactive)
O=C(c1ccccc1)C1CCC1	88.2% (inactive)
C[N+](C)(C)c1ncnc2nc[nH]c12	91.8% (inactive)
Fc1ccc(CNc2c3ccccc3nc3ccccc23)c(F)c1	58.3% (inactive)
CCCCCCCC/C=C\CCCCCCCCOc1ccccc1CCOP(=O)(O)OCC[N+](C)(C)C	-23% (active)
O=C(N/N=C\c1cc(Cl)ccc1O)c1ccncc1	0% (active)
Clc1cnc(Nc2ccc(OCCN3CCCC3)cc2)nc1NCc1ccco1	-26.5% (active)
Cc1cc(C)nc(NS(=O)(=O)c2ccc(Nc3nc4nc(NCc5ccccc5)nc(-c5ccc(O)cc5)c4c(=O)[nH]3)cc2)n1	1.48% (active)
O=C(CN1CCN(c2cc3c(cc2F)c(=O)c(C(=O)O)cn3C2CC2)CC1)Nc1ccc(Cl)cc1	89.5% (inactive) and 98.4% (inactive)
CC(CN(C)C)CN1c2ccccc2CCc2ccccc21 (stereo not given)	108% (inactive)
CN1CCN(Cc2ccc(NC(=O)c3cncc(C#Cc4cnccc4C(F)(F)F)c3)cc2C(F)(F)F)CC1	38.4% (inactive)
COc1cc(C2NC(=O)c3ccccc3N2)ccc1OCCCCCOc1c(OC)cc(C2=NOC(c3cc(OC)c(OC)c(OC)c3)C2)cc1OC (stereo not given)	68.3% (inactive)
CCN(CC)CCOc1ccc2c(c1)C(=O)c1cc(OCCN(CC)CC)ccc1-2	94.2% (inactive) and 36.5% (inactive)

SMILES	growth
COc1ccc2c(NCCCCCCCCNc3c4ccccc4nc4cc(OC)ccc34)c3ccccc3nc2c1	-92.3% (active)
COc1cccc(Cn2c(-c3nonc3NC(C)=O)nc3ccccc32)c1	-2.59% (active)
Oc1c(Br)cc(Br)c2ccc(Cn3cc(-c4ccccc4C(F)(F)F)nn3)nc12	0.588% (active)
OC1CC2c3ccccc3C1c1ccccc12 (stereo not given)	109% (inactive)
O=C1/C(=C\c2cn(-c3ccccc3)nc2-c2ccc(-c3cccs3)cc2)CCc2ccccc21	50.2% (inactive)
COc1cc(/C=C2/Oc3cc4occc4c(OC)c3C2=O)ccc1OCC(=O)Nc1ccncc1	106% (inactive)
O=C(CCCCC(=O)N/N=C\c1ccccc1O)N/N=C\c1ccccc1O	4.44% (active)
CCOc1ccc(/C=N/Nc2cc(C)nc3ccc(Cl)cc23)cc1	-51.7% (active)
O=C(OCC1CCCO1)c1ccc([N+](=O)[O-])cc1 (stereo not given)	102% (inactive)
CCOc1cccc(Nc2nc(N)nc3[nH]c4ccc(O)cc4c23)c1	53% (inactive)
Cc1cc2c(F)c(Oc3ncnn4cc(OC[C@@H](C)OC(=O)[C@H](C)N)c(C)c34)ccc2[nH]1	12.6% (inactive)
Cn1c(=O)c2c(nc3n2CCN(CCc2ccc(OCCN4CCOCC4)cc2)C3)n(C)c1=O	101% (inactive)
C[C@H]1[C@H](C)CC[C@]2(C(=O)Nc3ccc4ncccc4c3)CC[C@]3(C)C(=CC[C@@H]4[C@@]5(C)CCCNC(C)(C)[C@@H]5CC[C@]43C)[C@H]12	-45.2% (active)
CCC(=O)Oc1ccc(/C(=C(/C)Cc2cccc(OC)c2)c2ccc(OCCN(C)C)cc2)cc1	91.3% (inactive)
Cc1ccc(N)cc1S(=O)(=O)O	92.7% (inactive) and 111% (inactive)
N#Cc1cccc(/C=C(/C(=O)c2ccccc2)c2ccccc2)c1	43.7% (inactive)
CCN1C(=O)N[C@H]2[C@@H]3NC(=O)c4ccc(Cl)n4[C@@H]3C[C@]21O	-20.6% (active)
CC(=O)c1ccc(N2C(=O)c3ccc(Oc4ccccc4)cc3C2=O)cc1	105% (inactive)
CN(C)C(C)(C)CC(C)(C)C	71.8% (inactive)
COc1cc(Nc2nc(N[C@H]3CCCC[C@@H]3N)nc3cc[nH]c(=O)c23)cc(OC)c1	16.2% (inactive)
